Screening data as filed in PubChem BioAssay.
ELG1 DNA repair: qHTS screen for small molecules that inhibit ELG1-dependent DNA repair in human embryonic kidney (HEK293T) cells expressing luciferase-tagged ELG1 | Potency, µM (series often up to 46.1 µM), for inactives: at the top dose activity change, negative = inhibition, hits mostly inhibitors | AID 504467, 2011 | 330,000 compounds, 2.3% hits | HEK293T ELG1-luciferase reporter, luminescence, 16 h; DNA damage induced by 5-fluorouridine; further: on the % scale 0 is the no-effect control and ±100 the full control effect; nearly all actives have a fitted effect of over 55% in size
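Luminescence from the luciferase reporter, measured 30 min after ONE-Glo reagent at room temperature, was the read-out. Beforehand, 2,000 cells per well were exposed for 16 hr at 37 °C to 5-fluorouridine together with compound or vehicle.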
RORgamma inh: qHTS for inhibitors of ROR gamma transcriptional activity; Potency, µM (doses to about 53.6 µM), without a hit: top-dose activity change, negative = inhibition, most hits filed as inhibitors; Drosophila S2 Gal4-RORgamma UAS-luciferase reporter, 20 h; 310,000 compounds, 5.4% hits; Nuclear receptor ROR-gamma (Mus musculus), P51450; AID 2551, 2010; further: on the % scale 0 is the no-effect control and ±100 the full control effect; nearly all actives have a fitted effect of over 60% in size
Target sequence (P51450 whole entry, looked up, the tested form may be a part): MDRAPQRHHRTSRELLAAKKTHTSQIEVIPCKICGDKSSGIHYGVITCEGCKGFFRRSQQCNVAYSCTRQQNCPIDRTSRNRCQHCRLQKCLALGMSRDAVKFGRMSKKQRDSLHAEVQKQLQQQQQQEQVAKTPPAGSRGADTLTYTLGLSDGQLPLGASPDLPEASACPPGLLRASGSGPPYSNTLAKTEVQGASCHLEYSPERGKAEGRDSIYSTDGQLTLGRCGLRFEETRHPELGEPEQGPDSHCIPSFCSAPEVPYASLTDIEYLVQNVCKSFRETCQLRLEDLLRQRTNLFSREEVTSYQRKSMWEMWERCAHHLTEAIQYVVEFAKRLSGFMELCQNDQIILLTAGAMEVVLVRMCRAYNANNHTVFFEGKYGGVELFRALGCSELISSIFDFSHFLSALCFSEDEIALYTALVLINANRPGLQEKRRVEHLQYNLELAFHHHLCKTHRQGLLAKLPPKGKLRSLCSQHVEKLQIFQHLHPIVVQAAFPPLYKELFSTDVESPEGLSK
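Drosophila S2 cells stably expressing Gal4-DBD/mouse RORγ fusion under metallothionein promoter plus UAS-luciferase; compound 1 h, then 700 uM CuSO4 induction for 20 h at ambient temperature; inhibition read as reduced luminescence.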
Gal4-VP16 FLuc: VP16 counterscreen qHTS for inhibitors of ROR gamma transcriptional activity | AID 2546, 2010 | Potency, µM (highest dose often 53.6 µM), without a hit: at the top dose activity, negative = inhibition, actives largely listed as inhibitors | 310,000 compounds, 3.5% hits | Drosophila S2 Gal4-VP16 UAS-luciferase, luminescence, 20 h;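 further: Gal4-VP16 expression switched on by copper sulfate through the metallothionein promoter; on the % scale 0 is the no-effect control and ±100 the full control effect; nearly all actives have a fitted effect of over 50% in size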
SW480 rereplic: A quantitative high throughput screen for small molecules that induce DNA re-replication in SW480 colon adenocarcinoma cells | SW480 DNA re-replication, Hoechst DNA content imaging, 48 h | Potency, µM (highest dose often 46.1 µM), for inactives: at the top dose re-replication activation, usual class: activators | 340,000 compounds, 1.8% hits; further: % of control where 0% means no effect; nearly all actives have a fitted effect of over 55% in size
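First, 250 cells per well were seeded. Next, compound or vehicle (23 nL) was pinned in, plates sat 48 hr at 37 C. Finally Hoechst was added for 40 min before fluorescence scanning.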
MCF10A rerep: A quantitative high throughput screen for small molecules that induce DNA re-replication in MCF 10a normal breast cells | MCF 10A DNA re-replication, Hoechst nuclear intensity, 48 h | Potency, µM (series often up to 46.1 µM), inactives show at the highest dose activity, positive = re-replication, hits mostly activators | 350,000 compounds, 2.9% hits | AID 624296, 2012; further: % of control where 0% means no effect; nearly all actives have a fitted effect of over 50% in size
* hit, by the source's call; ? = inconclusive; . = no result given; [ ] = dose if it differs, or a comment. Compounds with a hit are over-represented: about 10% of the library has one in this group of screens. The call rests on the fitted dose curve; in most records, active means well fitted curve in the direction sought with a large enough effect; inconclusive means small, poorly fitted or top-dose-only effect, or another doubt; inactive means no such curve, though single readings can be large; an effect the other way counts as inactive or inconclusive. Potency means the concentration at half of the fitted maximal effect.

SMILES | ELG1 DNA repair | RORgamma inh | Gal4-VP16 FLuc | SW480 rereplic | MCF10A rerep
Cc1cnc(C(=O)Nc2cccc3ncccc23)cn1 | 11.3% | 8.3% | 4.0% | -5.0% | 4.2%
CC1(C)CC(=O)C2=C(C1)OC1=C(C(=O)CC(C)(C)C1)C2c1ccc(O)cc1O | ? | 3.16µM* | 6.31µM* | 3.16µM* | ?
COCCNC(=O)CNC(=O)c1nn(-c2ccc(OC)c(Cl)c2)c(=O)c2ccccc12 | -21.8% | 17.7% | -6.4% | -5.8% | 1.5%
CCCCc1ccc(NC(=S)NCc2ccc(OC)cc2)cc1 | 0.7% | 3.98µM* | ? | 29.6% | 1.5%
Cc1ccc(C(=O)NCCCN2CCN(CCCNC(=O)c3ccc(C)cc3)CC2)cc1 | . | . | . | 3.2% | 3.7%
COc1ccc2[nH]cc(CCNC(=O)COc3cc(C)cc4oc(=O)cc(C)c34)c2c1 | ? | 26.1% | 1.5% | -3.5% | ?
Cc1nc(-c2ccc(S(=O)(=O)NCC3CCN(C(=O)OC(C)(C)C)CC3)s2)cs1 | 20.6µM* | 21.8% | -17.8% | -0.3% | 13.4%
O=c1[nH]c(C2CCN(S(=O)(=O)c3ccc(S(=O)(=O)NC4CC4)cc3)CC2)nc2c1nnn2Cc1ccc(F)cc1 | ? | ? | -2.4% | -160.7% | 5.2%
COc1ccc(CCNC(=S)NC(=O)c2cccc(Cl)c2)cc1OC | ? | 11.2µM* | ? | ? | ?
COC(=O)c1c(C)[nH]c(C(=O)C(C)OC(=O)C2=NNC(=O)CC2)c1C (centres undefined) | -0.9% | -1.9% | -8.2% | -9.3% | -0.9%
CCn1c(-c2nn(-c3ccc(C)cc3)ccc2=O)n[nH]c1=S | 0.4% | -21.6% | -18.1% | -44.0% | -8.5%
CCc1nc(N2CCN(C(=O)CCl)CC2)c2c3c(sc2n1)CC(C)CC3 (centres undefined) | -20.4% | 15.8µM* | ? | ? | ?
CCOc1ccc(NC(=S)NC(=O)C2CCCC2)cc1 | ? | 1.12µM* | 6.31µM* | 7.5% | 5.1%
CC(=NNC(=S)N(Cc1ccccn1)Cc1ccccn1)c1cnccn1 | . | . | . | ? | 4.61µM*
O=C(NC1CC2CCCC(C1)N2Cc1ccccc1)C1CCCCC1 (centres undefined) | 6.3% | -25.8% | 7.1% | -163.5% | -3.9%
COc1ccc(C(=O)C2CCCN(C(=O)c3noc4c3CCCC4)C2)c(C)c1 (centres undefined) | 25.9µM* | 12.8% | -12.3% | -31.2% | ?
C=CCNC(=O)c1ccccc1NC(=O)c1ccccc1 | -2.3% | 18.1% | -5.3% | 4.2% | 12.7%
C=CCn1c(C)cc(C2=NNC(=NCc3ccccc3)SC2)c1C | ? | 23.5% | -5.1%[10 µM] | ? | ?
O=C(c1ccc(NS(=O)(=O)c2cccc([N+](=O)[O-])c2)cc1)N1CCN(C(=O)c2ccco2)CC1 | 12.2% | . | . | 24.6% | -0.5%
COc1cccc(Oc2cnc(N)nc2-c2ccc(OC)cc2O)c1 | -18.6% | 33.3% | -0.3% | 7.31µM* | 6.51µM*
CC(C)n1c(-c2ccc(C(C)(C)C)cc2)n[nH]c1=S | 17.9% | 4.47µM* | 10µM* | 3.8% | -3.7%
S=C(Sc1ccc(Cl)cc1)Sc1ccc(Cl)cc1 | ? | 20.9% | -9.1% | . | .
COc1ccc(CNC(=S)NCc2ccc(OC)cc2)cc1 | -1.1% | 12.6µM* | -8.2%[10 µM] | -2.9% | -14.5%
Cc1conc1NC(c1cccs1)c1ccc2cccnc2c1O (centres undefined) | 1.3% | 2.51µM* | 5.62µM* | . | .
COc1c(Br)cc([N+](=O)[O-])c(OC)c1C(=O)NC(=O)Nc1nc(C)cc(C)n1 | 15.6% | 38.4% | -18.2% | -2.4% | 1.6%
SMILES | ELG1 DNA repair | RORgamma inh | Gal4-VP16 FLuc | SW480 rereplic | MCF10A rerep
Cn1c(CC(=O)Nc2ccccc2)nnc1SCC(=O)NC1CCCC1 | 12.2% | -6.8% | -8.0% | -19.6% | -4.9%
COc1ccc(COCC(O)CN2CCN(S(=O)(=O)c3ccc(C(C)C)cc3)CC2)cc1 (centres undefined) | 13µM* | . | . | -7.0% | 4.3%
COc1ccccc1Nc1ccc(NS(=O)(=O)c2ccc(C(C)=O)cc2)cc1 | -1.9% | ? | -1.4% | -3.7% | 3.4%
CC(NC(=O)c1ccc2ccccc2n1)c1ccc(Br)cc1 (centres undefined) | -2.6% | 0.0% | -4.1% | ? | 23.1µM*
CN(Cc1nccs1)C(=O)C1CCC(=O)N(CCc2ccc(Cl)cc2)C1 (centres undefined) | 17.5% | 0.7% | -8.8% | 18.3% | -0.3%
O=C(N/N=C/c1ccccc1Cl)c1ccncc1 | 3.8% | 0.4% | 2.0% | 4.3% | ?
CN(C)S(=O)(=O)c1cccc(NC(=O)c2ccccc2OCc2ccc(F)cc2)c1 | 20.6µM* | -43.5% | -2.8% | 1.0% | 13.4%
CC(C)=CCC1C(=O)N(c2ccccc2)N(c2ccccc2)C1=O | . | -20.0%[10 µM] | ? | ? | 29.9µM*
CCCn1c(SC(C(=O)Nc2cc(C)ccc2OC)c2ccccc2)nc2ccccc2c1=O (centres undefined) | 18.4µM* | 20µM* | ? | . | 19.3%
CCOC(=O)C1CCN(CC(C)(C)NS(=O)(=O)c2ccc(Cl)cc2)CC1 | -4.0% | -4.8% | 10.5% | 9.9% | 14.6µM*
Cc1cc(C)c(C#N)c(N2CCN(Cc3ccc4c(c3)OCO4)CC2)n1 | ? | 5.9% | -4.9% | 0.8% | 15.2%
COCCN(CCOc1cc(C)cc(C)c1)Cc1ccc(Cl)cc1 | -11.1% | -0.3% | 1.1% | ? | 18.4µM*
COc1ccc2nc(Cl)cc(Cl)c2c1 | -2.4% | 15.2% | -1.1% | -3.2% | -0.9%
O=C(c1cc2cc(F)ccc2[nH]1)N1CCc2ccccc21 | ? | -1.1% | 5.4% | -4.9% | 16.2%
COC(=O)[C@@]1(Cc2ccccc2)[C@H]2c3cc(C(=O)N(C)C)n(C[C@H](O)CO)c3C[C@H]2CN1C(=O)c1ccccc1 | . | -4.6% | 6.2% | . | .
Cc1cccc(C)c1NC(=S)N1CCCN(Cc2ccc(F)cc2)C1 | ? | 14.1µM* | 22.6% | -4.6% | -1.1%
CCc1ccccc1NC(=O)CNC(=O)c1ccccc1OCc1c(C)noc1C | ? | . | . | -7.3% | 0.3%
C[C@H](CO)N1C[C@H](C)[C@@H](CN(C)S(=O)(=O)c2ccc(F)cc2)Oc2ccc(NC(=O)Nc3ccccc3)cc2C1=O | 23.1µM* | . | . | 2.9% | 0.6%
Cc1cc(C)c(NC(=O)C(C)OC(=O)c2cc(Br)c(Br)s2)c(C)c1 (centres undefined) | 7.0% | -6.4%[10 µM] | 1.7% | -10.8% | -4.8%
Cc1cc(=O)[nH]c(N2CCCNCC2)n1 | -0.9% | 14.4% | -1.2% | -5.6% | -14.1%
O=C(Nc1nccs1)c1ccccc1Br | ? | -15.4% | -2.6% | -8.6% | 1.6%
Cc1cccc2sc(NC(=O)Cn3c(C)csc3=O)nc12 | 9.6% | . | . | 0.1% | 6.9%
